Data taken from PubChem BioAssay (NCATS).
Several values for one entry are separate records, joined by “and”; a condition that tells them apart may be missing. Identical values can stand only once. Values without a mark were called inactive. Results filed as inconclusive are left out. A call without a number means that no potency is given here. Activity calls are given as the source filed them. Unless noted, calls come from the whole dose curve; as a rule, active = well fitted curve in the direction sought with a large enough effect; inconclusive = small, poorly fitted or top-dose-only effect, or another doubt; inactive = no such curve, though single readings can be large; an effect the other way counts as inactive or inconclusive. Peptide text beside a SMILES is read from it.

Columns and labels:
[1] = qHTS for small molecule inhibitors of Yes1 kinase: Counter Assay (AID 686950);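 note: no kinase present so only ADP-Glo detection of a fixed ADP amount is tested; luminescence from ADP-Glo reporting ADP in a fixed ATP and ADP mixture; series mostly up to about 77 µM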
Outline: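 Enzyme-free detection counter-screen: compounds preincubated 20 min in buffer, then 0.08 mM ATP plus 0.02 mM ADP added for 60 min at room temperature; ADP-Glo luminescence. Buffer 50 mM Tris pH 7.5, 10 mM MgCl2, 150 mM NaCl; normalized to ATP+ADP and ATP-only controls.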

[2] = biological target: Nuclear receptor ROR-gamma (Homo sapiens) (UniProt P51449); assay: qHTS assay for small molecule antagonists of the retinoid-related orphan receptor gamma (ROR-gamma) signaling pathway (AID 651802);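 note: CHO cells with doxycycline-induced ROR-gamma expression; series mostly up to about 92 µM; nearly all actives have a fitted effect of over 60% in size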
Outline: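 Antagonism is scored as a fall in luminescence from a RORE-luciferase reporter in CHO cells expressing ROR under a TET-inducible promoter, measured 16hr after doxycycline induction in the presence of compound.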

[3] = qHTS assay for small molecule agonists of the antioxidant response element (ARE) signaling pathway measured by Nrf2-dependant transcriptional activity (AID 720636; active = well fitted curve in the direction sought with a large enough effect in the repeat runs; an effect the other way counts as inactive or inconclusive;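 note: HepG2 cells with an ARE-driven luciferase reporter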)
Outline: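 First, ARE-luc HepG2 cells attached for 6 hr at 37 C in 1% dialyzed FBS medium. Next, compound or DMSO was added and incubated 16 hr. Finally, ONE-Glo reagent was added and luminescence measured after 30 min.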

[4] = qHTS assay for small molecule antagonists of the retinoid-related orphan receptor gamma (ROR-gamma) signaling pathway - cell viability counter screen (AID 720652; active = well fitted curve in the direction sought with a large enough effect in the repeat runs; an effect the other way counts as inactive or inconclusive;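 note: CHO reporter cells with doxycycline-induced ROR-gamma expression; series mostly up to about 92 µM; compound exposure lasted 16 hr before ATP read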)
Outline: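 Cytotoxicity is quantified via intracellular ATP (CellTiter-Glo luminescence) in doxycycline-induced CHO ROR response element-luciferase reporter cells treated with compound for 16 hr at 37 C, 5% CO2.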

[5] = qHTS assay for small molecule agonists of the antioxidant response element (ARE) signaling pathway measured by Nrf2-dependant transcriptional activity - cell viability counter screen (AID 720653; active = well fitted curve in the direction sought with a large enough effect in the repeat runs; an effect the other way counts as inactive or inconclusive); details: ARE-bla HepG2 viability, CellTiter-Glo ATP luminescence, 16 h; max response: hits give low values
Outline: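 ARE-bla HepG2 cells treated with compounds for 16 h at 37C; this counter screen measures viability as intracellular ATP by CellTiter-Glo luminescence after 30 min at room temperature.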

[6] = biological target: Tyrosine-protein kinase Yes (Homo sapiens) (UniProt P07947); assay: qHTS for small molecule inhibitors of Yes1 kinase: Primary Screen (AID 686947); note: nearly all actives have a fitted effect of over 60% in size; note: potency is the fitted concentration of half-maximal effect
Outline: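 ADP-Glo luminescence readout; final 4 nM Yes1, 0.1 mM ATP, 0.3 mg/mL poly(E4Y), Tris pH 7.5, MgCl2, DTT, Brij-35. 20 min compound preincubation, 60 min reaction at RT. Normalized to DMSO wells with and without enzyme.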

[7] = biological target: Arylsulfatase A (Homo sapiens) (UniProt P15289); assay: qHTS screen for enhancers of Arylsulfatase A (ASA1): LOPAC Validation Assay (AID 720538); note: potency is the fitted concentration of half-maximal effect
Outline: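 SV40-transformed skin fibroblasts from an MLD patient (ASA-I179S) were treated with compounds for 48h at 37 degree C, then lysed with 0.5mM pNCS final substrate for 14h at room temperature; NaOH stop, fluorescence read (Ex=525 nm; Em=598 nm).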

[8] = qHTS for compounds that reverse cellular toxicity of Amyloid beta (A-beta) peptide in yeast: LOPAC Validation Assay (AID 720559)
Outline: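 Yeast cells expressing toxic A-beta were combined with pinned compounds in growth medium and incubated 48 hr at 30 C. Growth was read as absorbance at 600 nm and normalized to DMSO and to an equimolar FeCl3/clioquinol positive control.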

[9] = qHTS for Activators of Parkin Expression: LOPAC Validation Assay (NLuc Reporter) (AID 720572)
Outline: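 Neuronal cells with a Parkin promoter-driven FLuc/NLuc coincidence reporter were treated 24 h at 37 C in 7-point dose response (LOPAC). NLuc luminescence read after FLuc; signals normalized to DMSO and positive control (100%).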

[10] = qHTS for Activators of Parkin Expression: LOPAC Validation Assay (FLuc Reporter) (AID 720573; note: potency is the fitted concentration of half-maximal effect)
Outline: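 Neuronal cell line stably carrying FLuc/NLuc coincidence reporter under Parkin promoter; cells plated 24 h, then compounds added in 7-point dose response for 24 h at 37 C. FLuc luminescence read; normalized to DMSO and positive control (100%).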

Chain of Nuclear receptor ROR-gamma (Homo sapiens) (P51449 whole entry, looked up): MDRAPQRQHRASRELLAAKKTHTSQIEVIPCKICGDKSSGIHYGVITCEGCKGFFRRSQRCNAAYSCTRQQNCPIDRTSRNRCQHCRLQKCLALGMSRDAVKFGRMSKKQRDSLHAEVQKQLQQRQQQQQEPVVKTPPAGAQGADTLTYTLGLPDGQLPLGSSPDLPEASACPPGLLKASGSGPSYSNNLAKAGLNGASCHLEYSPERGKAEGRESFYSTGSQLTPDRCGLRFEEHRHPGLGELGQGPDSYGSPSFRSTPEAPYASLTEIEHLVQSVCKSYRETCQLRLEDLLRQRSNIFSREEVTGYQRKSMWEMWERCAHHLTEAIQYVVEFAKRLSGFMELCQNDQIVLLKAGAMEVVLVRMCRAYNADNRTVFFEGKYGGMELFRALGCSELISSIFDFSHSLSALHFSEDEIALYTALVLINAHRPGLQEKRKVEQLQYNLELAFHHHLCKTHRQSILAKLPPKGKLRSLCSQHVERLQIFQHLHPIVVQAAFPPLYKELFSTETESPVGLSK
Chain of Tyrosine-protein kinase Yes (Homo sapiens) (P07947 whole entry, looked up): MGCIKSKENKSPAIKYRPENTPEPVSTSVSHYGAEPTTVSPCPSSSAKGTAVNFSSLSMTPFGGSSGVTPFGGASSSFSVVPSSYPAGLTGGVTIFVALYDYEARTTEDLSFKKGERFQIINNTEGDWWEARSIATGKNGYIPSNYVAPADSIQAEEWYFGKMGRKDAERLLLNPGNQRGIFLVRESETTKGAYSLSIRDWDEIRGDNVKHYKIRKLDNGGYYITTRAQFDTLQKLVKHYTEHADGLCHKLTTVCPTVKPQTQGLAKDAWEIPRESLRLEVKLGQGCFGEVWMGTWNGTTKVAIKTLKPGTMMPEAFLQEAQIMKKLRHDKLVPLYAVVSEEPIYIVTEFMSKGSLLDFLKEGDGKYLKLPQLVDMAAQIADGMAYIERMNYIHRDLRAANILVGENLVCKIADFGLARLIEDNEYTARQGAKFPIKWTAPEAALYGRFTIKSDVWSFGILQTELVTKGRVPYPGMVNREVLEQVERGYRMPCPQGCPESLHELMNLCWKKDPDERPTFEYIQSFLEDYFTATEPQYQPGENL
Chain of Arylsulfatase A (Homo sapiens) (P15289 whole entry, looked up): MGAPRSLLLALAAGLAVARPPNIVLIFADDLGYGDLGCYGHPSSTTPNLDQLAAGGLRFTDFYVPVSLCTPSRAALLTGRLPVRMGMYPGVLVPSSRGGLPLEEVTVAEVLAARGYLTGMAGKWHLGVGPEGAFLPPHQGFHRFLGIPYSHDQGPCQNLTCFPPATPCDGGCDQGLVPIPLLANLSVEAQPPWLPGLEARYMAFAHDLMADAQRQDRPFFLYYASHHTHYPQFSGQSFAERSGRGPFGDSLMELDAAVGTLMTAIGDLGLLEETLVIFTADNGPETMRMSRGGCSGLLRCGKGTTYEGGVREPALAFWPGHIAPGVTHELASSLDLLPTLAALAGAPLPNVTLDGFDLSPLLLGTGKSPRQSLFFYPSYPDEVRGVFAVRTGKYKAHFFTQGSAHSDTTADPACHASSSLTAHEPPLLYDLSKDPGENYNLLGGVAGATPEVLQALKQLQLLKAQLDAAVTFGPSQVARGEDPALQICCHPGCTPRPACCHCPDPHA

With `COc1cc2c(N3CCN(C(=O)Nc4ccc(OC(C)C)cc4)CC3)ncnc2cc1OCCCN1CCCCC1` the outcome [1] was “inactive”.

For `Cc1ccc(C)c(OCCCC(C)(C)C(=O)O)c1`, the outcome [2] was “inactive”, the Potency [3] was “inactive” and the outcome [4] was “inactive”. For the same molecule, the max response [5] was -1.19% and -0.256%.

For `Cc1cccc(C#Cc2ccccc2)n1`, the Potency [6] was “inactive”, the outcome [1] was “inactive” and the Potency [7] was “inactive”. The outcome [8] was “inactive”, the outcome [9] was “inactive” and the Potency [10] was 2910 nM (active).

With `CC(C)c1ccc2c(c1)c(SC(C)(C)C)c(CC(C)(C)C(=O)O)n2Cc1ccc(Cl)cc1` the outcome [1] was “inactive”, the Potency [7] was “inactive” and the outcome [8] was “inactive”. The Potency [10] was “inactive”.

With `COC(=O)[C@H](Cc1ccccc1)NC(=O)[C@@H](N)CC(=O)O` (H-Asp-Phe-OMe) the outcome [2] was “inactive”, the Potency [3] was “inactive” and the outcome [4] was “inactive”. The max response [5] was -13.7% and 2.98%.

For `O=Nc1c(-c2c(O)[nH]c3cc(Br)ccc23)[nH]c2ccccc12`, the Potency [6] was 154 nM (active), the outcome [1] was “inactive” and the Potency [7] was 21300 nM (active). The outcome [8] was “inactive”, the outcome [9] was “inactive” and the Potency [10] was 2590 nM (active).

For `Nc1nc(Cl)nc2c1ncn2[C@H]1C[C@H](O)[C@@H](CO)O1`, the Potency [6] was 79300 nM (active), the outcome [1] was “inactive” and the Potency [3] was “inactive”. It also gave a max response [5] of -12.8%.

In the case of `NS(=O)(=O)c1cc(C(=O)O)c(NCc2ccco2)cc1Cl`, the outcome [2] is reported as “inactive”, the Potency [6] is reported as “inactive” and the outcome [1] is reported as “inactive”. The Potency [3] was “inactive”, the outcome [4] was “inactive” and the max response [5] was 0.113% and -9.05%.

In the case of `COc1cc(Nc2c(C#N)cnc3cc(OCCCN4CCN(C)CC4)c(OC)cc23)c(Cl)cc1Cl`, the outcome [1] is reported as “inactive”.

For `Cc1nc(Nc2ncc(C(=O)Nc3c(C)cccc3Cl)s2)cc(N2CCN(CCO)CC2)n1`, the outcome [1] was “inactive”.

For `CCCc1cc(=O)[nH]c(=S)[nH]1`, the outcome [2] was “inactive”, the Potency [3] was “inactive” and the outcome [4] was “inactive”. The max response [5] was -7.93% and 7.26%.

In the case of `O=C1c2ccccc2-c2n[nH]c3cccc1c23`, the Potency [7] is reported as “inactive” and the outcome [8] is reported as “inactive”.

For `S=c1nc[nH]c2nc[nH]c12`, the Potency [6] was “inactive” and the outcome [1] was “inactive”.

For `O=C(c1ccccc1)c1ccc2n1CCC2C(=O)O` (configuration not stated), the Potency [7] was “inactive”, the outcome [8] was “inactive” and the outcome [9] was “inactive”.

For `CCN(CC)CCOc1ccc(Nc2ncc3cc(-c4c(Cl)cccc4Cl)c(=O)n(C)c3n2)cc1`, the Potency [6] was 0.00972 nM (active) and the outcome [1] was “inactive”.

In the case of `Cc1ccc(NC(=O)c2ccc(CN3CCN(C)CC3)cc2)cc1Nc1nccc(-c2cccnc2)n1`, the outcome [1] is reported as “inactive”.

With `Cc1ccc(Nc2nccc(N(C)c3ccc4c(C)n(C)nc4c3)n2)cc1S(N)(=O)=O` the outcome [1] was “inactive”.

For `O=C(O)c1cccnc1Nc1cccc(C(F)(F)F)c1`, the Potency [7] was “inactive”, the outcome [8] was “inactive” and the outcome [9] was “inactive”. The Potency [10] was “inactive”.

With `O=c1cc(N2CCOCC2)oc2c(-c3ccccc3)cccc12` the Potency [7] was “inactive” and the outcome [8] was “inactive”.

For `CC(C)C[C@H](NC(=O)[C@H](Cc1ccccc1)NC(=O)c1cnccn1)B(O)O`, the Potency [6] was “inactive” and the outcome [1] was “inactive”.

With `CCN(CCO)CCCC(C)Nc1ccnc2cc(Cl)ccc12` (configuration not stated) the Potency [6] was “inactive” and the outcome [1] was “inactive”.

With `c1ccc2[nH]c(-c3cscn3)nc2c1` the outcome [2] was “inactive”, the outcome [4] was “inactive” and the max response [5] was -11.8% and -19.5%.

With `CN(C)CCCC1(c2ccc(F)cc2)OCc2cc(C#N)ccc21` (configuration not stated) the Potency [7] was “inactive”, the outcome [8] was “inactive” and the outcome [9] was “inactive”. The Potency [10] was “inactive”.

In the case of `CCOC(=O)C(C)Oc1cccc2c(=O)n(CC(=O)Nc3ccc4c(c3)OCCO4)ccc12` (configuration not stated), the Potency [6] is reported as “inactive”, the outcome [1] is reported as “inactive” and the Potency [7] is reported as “inactive”. The outcome [8] was “inactive”, the outcome [9] was “inactive” and the Potency [10] was “inactive”.

In the case of `NNc1nncc2ccccc12`, the Potency [7] is reported as “inactive”.

With `Oc1ccc(-c2nc(-c3ccc(F)cc3)c(-c3ccncc3)[nH]2)cc1` the Potency [6] was 17300 nM (active), the outcome [1] was “inactive” and the Potency [7] was “inactive”. For the same molecule, the outcome [8] was “inactive” and the Potency [10] was “inactive”.

With `OC(CN1CCN(c2cccc(Cl)c2)CC1)C(c1ccccc1)c1ccccc1` (configuration not stated) the Potency [7] was “inactive”, the outcome [8] was “inactive” and the outcome [9] was “inactive”. The Potency [10] was “inactive”.

With `CS(=O)(=O)OCCCCOS(C)(=O)=O` the outcome [2] was “inactive”, the Potency [3] was “inactive” and the outcome [4] was “inactive”. For the same molecule, the max response [5] was -5.06% and -4.65% and 2.24%.

For `CCOC(=O)C1=C(O)C(=O)N(Cc2ccccc2)C1`, the Potency [6] was “inactive” and the outcome [1] was “inactive”.

With `O=C(NOCC1CC1)c1ccc(F)c(F)c1Nc1ccc(I)cc1Cl` the Potency [6] was “inactive” and the outcome [1] was “inactive”.

In the case of `C[C@@H](N)C1CCC(C(=O)Nc2ccncc2)CC1` (some centres not stated), the Potency [6] is reported as “inactive”, the outcome [1] is reported as “inactive” and the Potency [7] is reported as “inactive”. The outcome [8] was “inactive”, the outcome [9] was “inactive” and the Potency [10] was “inactive”.

For `Cc1cccc(-c2[nH]ncc2-c2ccc3ncccc3n2)n1`, the Potency [6] was 2.92 µM (active) and 2.23 µM (active) and the outcome [1] was “inactive”.

In the case of `Nc1cccc2c1CN(C1CCC(=O)NC1=O)C2=O` (configuration not stated), the Potency [6] is reported as “inactive” and the outcome [1] is reported as “inactive”.

For `CC1(C)C(=O)N(CCN2CCC(C(=O)c3ccc(F)cc3)CC2)c2ccccc21`, the Potency [7] was “inactive”, the outcome [8] was “inactive” and the outcome [9] was “inactive”. The Potency [10] was “inactive”.
